ERK AVP inh: blocks ERK signaling stimulated by vasopressin; 0.99% of 72,000 active; HEK293-V1b, vasopressin-stimulated pERK AlphaScreen; AID 995; Potency, µM (highest dose often 57.5 µM), usual class: inhibitors; also: nearly all actives have a fitted effect of over 55% in size
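Overnight-seeded V1b-HEK293 cells in 1% FBS got compound, then vasopressin (25 nM final, 5 min, 37C), then lysis buffer. AlphaScreen detection of phospho-ERK; activity normalized to basal and full-stimulation controls.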
Tau filament bind: binders of human tau filaments; P10636; recombinant tau filaments, thioflavin S fluorescence, 15 h; filaments grown with octadecylsulfate alongside compound; Potency, µM (titrated, usually from 57.1 µM); 2% of 71,000 active; AID 596;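 also: actives lower thioflavin S fluorescence by blocking filaments or displacing dye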
Target sequence (P10636 whole entry, looked up): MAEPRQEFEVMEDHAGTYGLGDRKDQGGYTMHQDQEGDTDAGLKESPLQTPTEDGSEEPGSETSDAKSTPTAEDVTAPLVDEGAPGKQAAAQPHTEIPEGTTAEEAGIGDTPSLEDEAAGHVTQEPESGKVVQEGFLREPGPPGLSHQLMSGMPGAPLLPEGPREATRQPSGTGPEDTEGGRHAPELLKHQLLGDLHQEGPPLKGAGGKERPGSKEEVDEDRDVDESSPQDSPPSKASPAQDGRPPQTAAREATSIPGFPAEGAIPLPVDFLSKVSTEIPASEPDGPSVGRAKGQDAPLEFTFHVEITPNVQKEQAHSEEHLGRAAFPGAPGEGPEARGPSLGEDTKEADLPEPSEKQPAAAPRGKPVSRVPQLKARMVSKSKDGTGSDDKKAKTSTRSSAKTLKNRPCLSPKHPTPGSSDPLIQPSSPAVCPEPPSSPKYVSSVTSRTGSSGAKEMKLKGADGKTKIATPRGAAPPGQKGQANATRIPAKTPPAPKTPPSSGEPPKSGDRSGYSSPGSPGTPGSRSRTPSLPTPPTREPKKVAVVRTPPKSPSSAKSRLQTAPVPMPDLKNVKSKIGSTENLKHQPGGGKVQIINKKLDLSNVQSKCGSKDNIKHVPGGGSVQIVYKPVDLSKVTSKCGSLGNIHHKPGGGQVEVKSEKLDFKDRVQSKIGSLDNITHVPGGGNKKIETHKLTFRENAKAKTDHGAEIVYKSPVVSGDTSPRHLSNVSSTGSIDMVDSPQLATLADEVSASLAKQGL
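Read-out: ThS fluorescence, 450 nm excitation/510 nm emission; lower signal marks blocked filament formation or displaced dye. Tau at 1 uM with 30 uM ODS, 10 uM ThS, 5 mM DTT, 100 mM NaCl, 10 mM HEPES pH 7.4; 15 h, 37 C.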
Luciferase inh: firefly luciferase inhibition; 2.2% of 72,000 active; purified firefly luciferase, luminescence, 8 min; Potency, µM (top dose mostly 57.1 µM), actives largely listed as inhibitors; AID 411; P08659; also: nearly all actives have a fitted effect of over 40% in size
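Firefly luciferase (PKLight detection mix) with 10 uM ATP in pH 7.2 imidazole buffer (KCl, MgCl2, Tween 20, BSA). Compounds tested across a concentration series (qHTS). Luminescence read after 8 min at ambient temperature.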
Pol III holo inh: inhibitors of bacterial DNA polymerase III holoenzyme; reconstituted DNA polymerase III holoenzyme replication, biochemical; Potency, µM (highest dose often 57.1 µM); 0.25% of 71,000 active
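Reconstituted *E. coli* holoenzyme (0.35 nM Pol III, 1 nM beta, 154 nM SSB, 2 nM primase) was preincubated with compound for 15 min at RT. Synthesis on 1.4 nM ssM13Gori ran 35 min, then was stopped with PicoGreen/EDTA and read as dsDNA fluorescence.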
Bst PK mod: pyruvate kinase (B. stearothermophilus) modulation | purified pyruvate kinase, luminescence ATP production; ribose 5-phosphate activator present at AC10 | Potency, µM | 1.2% of 51,000 active | AID 361; in the data active = potency below about 11 µM; inconclusive = mostly about 12 µM to 25 µM;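 the screen sought inhibitors and activators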
15-hLO inh: inhibitors of human 15-lipoxygenase (ALOX15). purified 15hLO-1, xylenol orange hydroperoxide absorbance. 1.4% of 74,000 active. AID 887. P16050. Potency, µM (titrated, usually from 57.1 µM), most hits filed as inhibitors; also: nearly all actives have a fitted effect of over 55% in size
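Inhibition is scored from a chromogenic endpoint. After 15 min enzyme-compound contact, arachidonic acid (50 uM final) reacts 6 min with 40 nM 15hLO-1 at room temperature, then Fe-XO reagent is added for 30 min and absorbance ratio recorded.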
Hits are given with their value; – = inactive; ? = inconclusive; · = not tested or not shown; [ ] = remark or other dose. Hits are enriched below; roughly 6% of the tested compounds scored in any of these assays. Unless noted, calls follow the shape of the dose curve; as a rule, active = well fitted curve in the direction sought with a large enough effect; inconclusive = small, poorly fitted or top-dose-only effect, or another doubt; inactive = no such curve, though single readings can be large; an effect the other way counts as inactive or inconclusive.

SMILES | ERK AVP inh | Tau filament bind | Luciferase inh | Pol III holo inh | Bst PK mod | 15-hLO inh
CCOCCCNC(=O)c1ccc2c(c1)OCO2 | – | – | – | – | – | –
O=C(O)/C=C\C(=O)Nc1ccc2c(c1)C(=O)c1cc(F)ccc1-2 | –[11.5 µM] | –[11.4 µM] | –[11.4 µM] | –[11.4 µM] | · | –[11.4 µM]
CCCCOc1ccc(-c2ncc(Cl)cn2)cc1 | – | –[11.4 µM] | – | –[11.4 µM] | · | –[11.4 µM]
Cc1cccc2cc(CN(CCCO)C(=O)Nc3cccc(Cl)c3)c(=O)[nH]c12 | – | – | – | – | · | 20µM
O=C1C2C3C=CC(C3)C2C(=O)N1c1ccccc1 (configuration not stated) | – | – | – | – | · | –
O=C(CN1CCN(c2nc(-c3ccc(Cl)cc3)cs2)CC1)NCc1ccco1 | 31.6µM | – | – | – | · | –
Clc1cc(Cl)c(OCc2nc(-c3ccccn3)no2)cc1Cl | – | – | 12.6µM | – | – | –
O=C(CSc1nc(-c2ccccc2)cs1)NC(=O)NCc1ccco1 | 25.1µM | – | – | – | – | –
CC(=O)c1sc(Nc2nc3ccc(F)cc3s2)nc1C | – | – | 15.8µM | – | ? | –
O=C(NCCOc1ccccc1)c1ccc2c(c1)OCO2 | – | – | 6.31µM | – | 8.06 | –
Nc1cnn([C@@H]2O[C@H](CO)[C@@H](O)[C@H]2O)c(=O)n1 | – | – | · | – | · | –
COc1ccc(-c2c3c(nc4sc(C(=O)Nc5cc(C)on5)c(N)c24)CCC3)cc1 | 7.9µM | – | – | – | – | –
COc1ncc2nc(CCc3ccccc3)c(=O)n(C3CC3)c2n1 | – | – | –[11.4 µM] | – | · | –
CS(=O)(=O)N1CCC[C@@]2(CCN(C(=O)Nc3ccccc3)C2)C1 | – | – | –[11.4 µM] | – | · | –
CC(C)(C)NC(=O)c1ccc2nccnc2c1 | – | – | – | – | – | –
Cc1cc(C(=O)Nc2sc3c(c2C#N)CCC3)no1 | – | – | 15.8µM | – | · | –
Cc1ccc2nc(-c3ccc(NC(=O)c4ccco4)cc3)[nH]c2c1 | – | – | 5.01µM | – | 7.2 | –
Cc1cc(NC(=O)c2cnn3c(C(F)(F)F)cc(-c4ccccc4)nc23)no1 | ? | 3.2µM | – | – | – | –
COc1ncc2nc(C)c(=O)n(CCC#N)c2n1 | ? | – | –[11.4 µM] | – | · | –
Cn1cc(C2NC(=O)c3c(sc4c3CCCC4)N2)c2ccccc21 (configuration not stated) | – | 3.2µM | – | – | · | –
Nc1ncnc2oc(-c3ccco3)c(-c3ccco3)c12 | ? | – | – | 10µM | · | 2.51µM
CN(C)CCNc1c2c(c(C#N)c3nc4ccccc4n13)CCCC2 | – | – | – | – | – | –
COc1cccc(OC)c1-c1nn2c(-c3cc(-c4ccccc4)n[nH]3)nnc2s1 | – | – | – | 12.6µM | – | –
Cc1ccc(Nc2nc(CSc3nnnn3C)cs2)cc1 | – | 15.8µM | 12.6µM | – | ? | –
O=C(O)c1cnn2c(C(F)(F)F)cc(-c3ccco3)nc12 | · | · | – | · | – | ·
SMILES | ERK AVP inh | Tau filament bind | Luciferase inh | Pol III holo inh | Bst PK mod | 15-hLO inh
N#CC1=C(N)N=C(SCc2ccccc2)C(C(N)=O)C12CCCCC2 (configuration not stated) | ? | 6.31µM | – | – | – | –
Fc1ccc(-c2nnc(-c3ccc(Cl)cc3)o2)cc1 | – | – | – | – | · | –
CCOC(=O)c1sc(NC(=O)c2cccs2)cc1C | – | – | 2µM | – | · | –
N#Cc1cccc(-c2nccc(-n3ccnc3)n2)c1 | ? | – | –[2.29 µM] | – | · | 10µM
COc1cccc(-c2ccc3ncnc(NCc4ccc(OC)cc4OC)c3c2)c1 | – | – | –[2.29 µM] | – | · | –
Cc1ccc(S(=O)(=O)N(CC(=O)O)c2cccc(Cl)c2)cc1 | · | · | · | · | · | –
COc1ccc2[nH]cc(CCNc3ccnc(-c4cccc(NS(C)(=O)=O)c4)n3)c2c1 | 13µM | – | –[2.29 µM] | – | · | 20µM
Cc1ccc2c(c1)cc(C)c1nnc(SCC(=O)NCc3ccco3)n12 | – | – | – | – | 4.16 | –
O=C(/C=C/c1ccc(O)cc1)c1ccc(O)cc1O | –[11.5 µM] | · | · | · | · | –[11.4 µM]
CC1=CC(C)(C)N2C(=O)C3(C(C#N)=C(N)OC4=C3C(=O)CC(C)(C)C4)c3cccc1c32 (configuration not stated) | – | – | – | – | – | –
O=C(NC1CCS(=O)(=O)C1)c1ccc(-c2ccc(Br)cc2)o1 (configuration not stated) | – | – | – | – | 7.8 | –
C[N+](C)(C)CCN[N@@+]1(C)CCCc2ccccc21 | –[11.5 µM] | –[11.4 µM] | –[11.4 µM] | –[11.4 µM] | · | –[11.4 µM]
COc1ccc2[nH]cc(CCNc3nc(-c4ccc(N(C)C)cc4)nc4ccccc34)c2c1 | ? | – | 0.631µM | – | · | ?
Cc1c(C(=O)OCC(C)(C)CN(C)C)oc2ccccc12 | – | – | 13µM | – | · | –
CCCn1c(NCc2cc(C)ccc2O)nc2ccccc21 | – | – | – | – | · | –
Cc1nc2cnc(N3CCNCC3)nc2n(C2CC2)c1=O | – | – | –[11.4 µM] | – | · | –
Cc1cc(-c2ccc(N3C(=O)CCC3=O)c(C)c2)ccc1N1C(=O)CCC1=O | – | – | 16µM | – | · | –
COc1ccc(-n2c(=O)c(-c3ccccc3)nc3cnc(N4CCOCC4)nc32)cc1 | – | – | –[11.4 µM] | – | · | –
O=C(c1csnn1)N1CCC2(CC1)CN(c1ccccn1)C2 | – | – | –[11.4 µM] | – | · | –
O=C1NC(=O)[C@@H]2C3c4ccccc4C=CN3[C@H](C(=O)c3cccs3)[C@H]12 (some centres not stated) | – | – | 25µM | – | 6.2 | –
Cc1ccccc1-c1ccc2ncnc(NCCN3CCOCC3)c2c1 | 25µM | – | –[2.29 µM] | – | · | –
COc1ccc2[nH]cc(CCNc3cc(-c4ccccc4Cl)ncn3)c2c1 | ? | – | –[2.29 µM] | – | · | ?
